The values that follow come from PubChem BioAssay (NCATS).

Records with an inconclusive call do not appear. Values without a mark were called inactive. The source made the active and inactive calls. The call rests on the fitted dose curve; in most records, active means well fitted inhibition curve with a large enough effect; inconclusive means small, poorly fitted or top-dose-only effect; inactive means no such curve, though single readings can be large or run the other way.
Potency means the concentration at half of the fitted maximal effect.

The nature of this assay: S16 Schwann cell PMP22 intronic element firefly luciferase assay (AID 624032). Further: nearly all actives have a fitted effect of over 30% in size. The conditions noted are these: S16 rat Schwann cells, PMP22 element FLuc, 24 h; series mostly up to 57.5 µM; activity change, negative = inhibition: at the top concentration. The essentials:
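Rat S16 Schwann cells stably carrying a PMP22 intronic element-driven Fluc reporter were seeded overnight, then exposed to compounds for 24 h at 37 °C. Luminescence was normalized to PTC124 (positive control) and DMSO (0% activity).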
Consider `CC1CCc2c(N3CCC(O)CC3)c(F)cc3c(=O)c(C(=O)O)cn1c23` (stereo unspecified), for which the “activity change, negative = inhibition” value is 11.9%.

Regarding `Cc1cc(C)cc(OCC2CNC(=O)O2)c1` (stereo unspecified), the “activity change, negative = inhibition” value is -0.641%.

As for `CC(=O)Oc1ccc(C)cc1`, the “activity change, negative = inhibition” value was 0.408%.

For the molecule `CC(C)(C)NC[C@H](O)COc1cccc2c1CCCC2=O`, the “activity change, negative = inhibition” value is 21.4% [at 25.7 µM].

In the case of `CC[N+](C)(CC)CCOC(=O)C(O)(c1ccccc1)C1CCCCC1` (stereo unspecified), the “activity change, negative = inhibition” value is 12.5%.

Turning to `CCCCCCCCNC(C)C(O)c1ccc(SC(C)C)cc1` (stereo unspecified), the Potency is 22.8 µM (active).

For `O=C(O)CCC(=O)Nc1ccc(S(=O)(=O)Nc2nccs2)cc1`, the “activity change, negative = inhibition” value was 17.5% [at 25.7 µM].

Regarding `Cc1cc(NS(=O)(=O)c2ccc(N)cc2)nc(C)n1`, the “activity change, negative = inhibition” value is 7.16%.

As to `NS(=O)(=O)c1ccc(Cl)c(S(N)(=O)=O)c1`, the “activity change, negative = inhibition” value was -9.54%.

For the molecule `Nc1ccc(C(=O)NCC(=O)O)cc1`, the “activity change, negative = inhibition” value was -15.1% [at 25.7 µM].

Regarding `O=C(Nc1cccc(C2=NCCN2)c1)Nc1cccc(C2=NCCN2)c1`, the “activity change, negative = inhibition” value is -20.2%.

As for `Cc1cccc(C)c1NC(=O)c1ccccc1C(=O)O`, the “activity change, negative = inhibition” value is 0.542%.

On to `CCCCNC(=O)NS(=O)(=O)c1ccc(N)cc1`, for which the “activity change, negative = inhibition” value was -8.45%.

Take `COP(=O)(OC)OC(c1ccc(Cl)cc1)P(=O)(OC)OC` (stereo unspecified): the “activity change, negative = inhibition” value was -27.1%.

With `Cc1ccc(S(=O)(=O)NC(=O)NC2CCCC2)cc1`, the “activity change, negative = inhibition” value is 13.4%.

As for `CCN1/C(=C/C=C/c2sc3ccccc3[n+]2CC)Sc2ccccc21`, the Potency is 2.03 µM (active).

Turning to `CCCc1ncc(C[n+]2ccccc2C)c(N)n1`, the “activity change, negative = inhibition” value was 3.83% [at 25.7 µM].

For the molecule `CC(=O)Nc1ccc(S(=O)(=O)Nc2ccc([N+](=O)[O-])cc2)cc1`, the “activity change, negative = inhibition” value is 8.49%.

For the molecule `COc1cc(C)nc(-n2nc(C)cc2OC)n1`, the “activity change, negative = inhibition” value is -10.9% [at 25.7 µM].

Consider `CN(C)CCOC(c1ccc(Cl)cc1)c1ccccn1` (stereo unspecified), for which the “activity change, negative = inhibition” value was 18.1%.

In the case of `CCN(CC)CCNC(=O)COc1ccc(OC)cc1`, the “activity change, negative = inhibition” value is 19.4%.

For `CC(=O)O[C@H]1C[C@@H]2CC[C@@H]3[C@H](CC[C@@]4(C)[C@H]3C[C@H]([N+]3(C)CCCCC3)[C@@H]4OC(C)=O)[C@@]2(C)C[C@@H]1N1CCCCC1`, the “activity change, negative = inhibition” value was -20.6%.

In the case of `OC1C(O)C(O)C(O)C(O)C1O` (stereo unspecified), the “activity change, negative = inhibition” value is 14.8%.

Consider `COc1ccc(CCN(C)CCCN2CCc3cc(OC)c(OC)cc3CC2=O)cc1OC`, for which the “activity change, negative = inhibition” value is 4.54%.

Consider `CC(=O)NC(=O)c1ccccc1O`, for which the “activity change, negative = inhibition” value is -1.69%.

Regarding `Cc1cccc(C)c1NC(=O)CN1CCCCCC1`, the “activity change, negative = inhibition” value is 15.3%.

As to `N#CCC(=O)NN`, the “activity change, negative = inhibition” value was -6.06%.

Turning to `CC(=O)Nc1ccc(OCC(O)CNC(C)C)cc1` (stereo unspecified), the “activity change, negative = inhibition” value is 1.06%.

As to `CCc1ccc(C(=O)C(C)CN2CCCCC2)cc1` (stereo unspecified), the “activity change, negative = inhibition” value is -13.9%.

For `NC1CCN(c2nc3c(cc2F)c(=O)c(C(=O)O)cn3-c2ccc(F)cc2F)C1` (stereo unspecified), the “activity change, negative = inhibition” value is 5.62%.

With `NS(=O)(=O)c1cc(C(=O)O)cc(N2CCCC2)c1Oc1ccccc1`, the “activity change, negative = inhibition” value was -2.69% [at 25.7 µM].

On to `CC(C)Cc1ccc(CC(=O)O)cc1`, for which the “activity change, negative = inhibition” value was -1.7%.

Consider `N=C(N)N1CCc2ccccc2C1`, for which the “activity change, negative = inhibition” value is 17.3%.

Consider `O=C(O)CCNC(=O)c1ccccc1`, for which the “activity change, negative = inhibition” value was 9.79%.

For `c1ccc(-c2nc[nH]c2-c2ccccc2)cc1`, the “activity change, negative = inhibition” value is -6.39%.

In the case of `COC(=O)C(c1ccccc1Cl)N1CCc2sccc2C1` (stereo unspecified), the “activity change, negative = inhibition” value is -12.5%.
